Reference: the supplement of paper PMC10849652
Of roughly 8,800 targets only a part is listed; those with a hit were picked by preference. About 0.5% of all pairs of compound and target were hits.

compound: O=C1NC(=O)C(c2cnc3ccccn23)=C1c1cn2c3c(cc(F)cc13)CN(C(=O)N1CCCCC1)CC2; test: log2 fold change, soluble protein after heating vs DMSO (PISA); higher = thermal stabilisation; K562 lysate, 10 uM; active = over 0.2 and 3.5 SD of the protein, either way, in both replicates (recomputed)
Procedure, shortened: (§1)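 Thermal stability, expressed as log-two fold change relative to solvent controls, is given from duplicates. Crude K562 extract in PBS pH 7.4 with 1 mM MgCl2, at 1 mg/mL protein, was treated with 10 μM compound for 30 min and heated in aliquots for 3 min across 48°C-58°C. After pooling, adjustment to 0.5% NP-40 at 4°C and centrifugation at 21,000xg for 90 min, supernatant protein was measured by TMTpro 16plex LC-MS/MS with channel sums equalised.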

Chain of UniProt Q15031 (Q15031 whole entry, looked up): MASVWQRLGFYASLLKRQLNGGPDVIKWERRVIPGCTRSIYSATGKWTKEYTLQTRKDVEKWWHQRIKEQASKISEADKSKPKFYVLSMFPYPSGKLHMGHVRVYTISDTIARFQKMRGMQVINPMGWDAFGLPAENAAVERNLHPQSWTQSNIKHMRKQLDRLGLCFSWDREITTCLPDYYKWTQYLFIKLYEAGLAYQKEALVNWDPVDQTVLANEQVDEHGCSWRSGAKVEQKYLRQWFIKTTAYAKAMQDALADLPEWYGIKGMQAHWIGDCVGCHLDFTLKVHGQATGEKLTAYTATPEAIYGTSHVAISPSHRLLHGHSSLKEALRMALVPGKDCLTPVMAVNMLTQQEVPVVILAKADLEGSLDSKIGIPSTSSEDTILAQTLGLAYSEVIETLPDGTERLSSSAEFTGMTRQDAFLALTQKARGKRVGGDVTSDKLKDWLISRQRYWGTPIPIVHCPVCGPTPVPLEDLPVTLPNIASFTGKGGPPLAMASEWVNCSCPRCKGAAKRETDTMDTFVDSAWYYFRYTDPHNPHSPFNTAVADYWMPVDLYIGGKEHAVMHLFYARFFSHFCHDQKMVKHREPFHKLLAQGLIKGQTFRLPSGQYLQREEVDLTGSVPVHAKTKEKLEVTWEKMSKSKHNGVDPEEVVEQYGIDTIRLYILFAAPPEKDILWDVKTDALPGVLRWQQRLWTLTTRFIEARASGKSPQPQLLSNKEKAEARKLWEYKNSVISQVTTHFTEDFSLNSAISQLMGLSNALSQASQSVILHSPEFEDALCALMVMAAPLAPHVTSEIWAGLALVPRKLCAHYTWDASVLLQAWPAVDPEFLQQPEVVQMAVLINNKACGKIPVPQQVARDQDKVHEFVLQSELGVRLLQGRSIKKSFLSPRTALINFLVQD
Chain of UniProt Q99797 (Q99797 whole entry, looked up): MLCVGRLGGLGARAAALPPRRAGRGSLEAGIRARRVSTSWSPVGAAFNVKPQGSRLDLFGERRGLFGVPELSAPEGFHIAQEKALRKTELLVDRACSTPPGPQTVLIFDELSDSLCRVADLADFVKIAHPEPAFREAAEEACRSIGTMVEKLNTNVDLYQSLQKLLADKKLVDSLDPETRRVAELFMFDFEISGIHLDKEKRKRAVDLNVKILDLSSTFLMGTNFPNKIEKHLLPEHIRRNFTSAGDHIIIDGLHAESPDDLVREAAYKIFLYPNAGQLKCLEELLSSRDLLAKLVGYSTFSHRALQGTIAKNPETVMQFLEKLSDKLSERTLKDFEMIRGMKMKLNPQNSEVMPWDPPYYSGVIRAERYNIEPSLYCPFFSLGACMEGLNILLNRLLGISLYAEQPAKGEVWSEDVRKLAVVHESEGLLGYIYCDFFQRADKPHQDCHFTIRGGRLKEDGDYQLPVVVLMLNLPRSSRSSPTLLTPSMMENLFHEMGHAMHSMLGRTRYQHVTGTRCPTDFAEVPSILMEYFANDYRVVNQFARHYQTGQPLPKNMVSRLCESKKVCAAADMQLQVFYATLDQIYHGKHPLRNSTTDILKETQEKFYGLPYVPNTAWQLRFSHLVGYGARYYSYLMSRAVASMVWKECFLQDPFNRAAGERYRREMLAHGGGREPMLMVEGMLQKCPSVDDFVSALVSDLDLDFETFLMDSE
Chain of UniProt Q9HD34 (Q9HD34 whole entry, looked up): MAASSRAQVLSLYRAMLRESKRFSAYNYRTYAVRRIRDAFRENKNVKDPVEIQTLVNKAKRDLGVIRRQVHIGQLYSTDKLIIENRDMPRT
Chain of UniProt Q9BV79 (Q9BV79 whole entry, looked up): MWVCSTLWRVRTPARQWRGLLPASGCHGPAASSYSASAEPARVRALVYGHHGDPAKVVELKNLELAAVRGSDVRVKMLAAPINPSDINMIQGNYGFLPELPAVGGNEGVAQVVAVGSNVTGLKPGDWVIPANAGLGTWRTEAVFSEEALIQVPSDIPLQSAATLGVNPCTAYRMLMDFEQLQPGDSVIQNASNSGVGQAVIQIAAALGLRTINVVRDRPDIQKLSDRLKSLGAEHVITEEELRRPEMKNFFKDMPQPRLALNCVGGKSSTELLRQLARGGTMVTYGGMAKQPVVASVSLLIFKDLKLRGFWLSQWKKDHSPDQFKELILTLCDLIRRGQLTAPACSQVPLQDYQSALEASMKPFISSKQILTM
Chain of UniProt Q93074 (Q93074 whole entry, looked up): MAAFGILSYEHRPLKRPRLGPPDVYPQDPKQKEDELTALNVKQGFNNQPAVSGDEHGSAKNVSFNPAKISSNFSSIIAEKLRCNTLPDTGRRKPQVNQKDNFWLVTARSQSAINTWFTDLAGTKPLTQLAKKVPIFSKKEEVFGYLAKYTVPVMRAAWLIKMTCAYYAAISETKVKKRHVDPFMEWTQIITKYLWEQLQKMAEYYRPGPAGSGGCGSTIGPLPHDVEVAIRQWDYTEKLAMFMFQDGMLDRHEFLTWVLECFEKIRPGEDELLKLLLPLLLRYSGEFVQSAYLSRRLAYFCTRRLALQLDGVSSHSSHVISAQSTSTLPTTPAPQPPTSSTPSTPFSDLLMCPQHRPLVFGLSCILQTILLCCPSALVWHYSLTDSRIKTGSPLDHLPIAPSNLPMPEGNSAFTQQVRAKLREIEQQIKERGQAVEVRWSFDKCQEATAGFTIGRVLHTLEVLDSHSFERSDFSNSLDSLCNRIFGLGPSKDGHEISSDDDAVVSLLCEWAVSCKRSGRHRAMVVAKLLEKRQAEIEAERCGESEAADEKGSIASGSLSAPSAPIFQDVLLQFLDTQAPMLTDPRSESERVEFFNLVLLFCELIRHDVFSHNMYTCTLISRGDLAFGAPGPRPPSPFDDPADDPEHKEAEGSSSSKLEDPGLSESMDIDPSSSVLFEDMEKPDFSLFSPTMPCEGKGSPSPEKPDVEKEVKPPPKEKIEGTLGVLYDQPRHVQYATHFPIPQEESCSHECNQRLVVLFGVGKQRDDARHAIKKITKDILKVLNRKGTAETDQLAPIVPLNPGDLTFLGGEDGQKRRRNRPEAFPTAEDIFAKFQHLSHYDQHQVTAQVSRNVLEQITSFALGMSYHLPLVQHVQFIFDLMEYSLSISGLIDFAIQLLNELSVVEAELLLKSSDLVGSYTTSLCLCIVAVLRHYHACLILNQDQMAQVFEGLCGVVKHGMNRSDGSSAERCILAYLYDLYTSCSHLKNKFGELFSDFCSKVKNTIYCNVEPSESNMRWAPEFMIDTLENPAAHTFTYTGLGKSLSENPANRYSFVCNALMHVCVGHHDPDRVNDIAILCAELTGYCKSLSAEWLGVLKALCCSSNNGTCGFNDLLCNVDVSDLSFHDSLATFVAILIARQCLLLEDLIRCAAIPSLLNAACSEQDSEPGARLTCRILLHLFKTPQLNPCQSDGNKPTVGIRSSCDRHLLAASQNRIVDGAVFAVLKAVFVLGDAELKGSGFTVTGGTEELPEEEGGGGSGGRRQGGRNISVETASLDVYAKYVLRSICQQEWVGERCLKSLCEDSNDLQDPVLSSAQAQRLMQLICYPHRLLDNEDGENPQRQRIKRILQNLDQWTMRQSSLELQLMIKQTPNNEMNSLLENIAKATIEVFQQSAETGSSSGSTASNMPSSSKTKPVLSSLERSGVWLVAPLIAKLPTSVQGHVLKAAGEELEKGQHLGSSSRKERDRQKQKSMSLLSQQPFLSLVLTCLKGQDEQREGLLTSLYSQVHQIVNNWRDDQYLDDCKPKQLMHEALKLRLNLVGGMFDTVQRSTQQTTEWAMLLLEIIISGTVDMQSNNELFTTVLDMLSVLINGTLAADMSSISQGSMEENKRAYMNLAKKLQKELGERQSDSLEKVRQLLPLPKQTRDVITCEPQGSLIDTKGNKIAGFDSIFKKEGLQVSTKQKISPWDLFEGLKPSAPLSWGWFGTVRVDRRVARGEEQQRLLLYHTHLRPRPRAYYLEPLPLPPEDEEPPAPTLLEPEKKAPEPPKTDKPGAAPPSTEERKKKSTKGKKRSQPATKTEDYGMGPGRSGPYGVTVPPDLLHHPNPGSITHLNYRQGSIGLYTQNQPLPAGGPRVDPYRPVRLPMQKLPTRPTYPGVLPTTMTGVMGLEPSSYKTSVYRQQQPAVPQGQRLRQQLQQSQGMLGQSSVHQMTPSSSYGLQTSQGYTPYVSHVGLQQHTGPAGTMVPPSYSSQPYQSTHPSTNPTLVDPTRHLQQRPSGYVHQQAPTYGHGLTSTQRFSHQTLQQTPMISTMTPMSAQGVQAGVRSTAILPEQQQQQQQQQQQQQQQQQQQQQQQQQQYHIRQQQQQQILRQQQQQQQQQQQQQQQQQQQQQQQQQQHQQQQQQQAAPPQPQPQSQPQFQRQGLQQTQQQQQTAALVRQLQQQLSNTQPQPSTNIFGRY
Chain of UniProt Q08380 (Q08380 whole entry, looked up): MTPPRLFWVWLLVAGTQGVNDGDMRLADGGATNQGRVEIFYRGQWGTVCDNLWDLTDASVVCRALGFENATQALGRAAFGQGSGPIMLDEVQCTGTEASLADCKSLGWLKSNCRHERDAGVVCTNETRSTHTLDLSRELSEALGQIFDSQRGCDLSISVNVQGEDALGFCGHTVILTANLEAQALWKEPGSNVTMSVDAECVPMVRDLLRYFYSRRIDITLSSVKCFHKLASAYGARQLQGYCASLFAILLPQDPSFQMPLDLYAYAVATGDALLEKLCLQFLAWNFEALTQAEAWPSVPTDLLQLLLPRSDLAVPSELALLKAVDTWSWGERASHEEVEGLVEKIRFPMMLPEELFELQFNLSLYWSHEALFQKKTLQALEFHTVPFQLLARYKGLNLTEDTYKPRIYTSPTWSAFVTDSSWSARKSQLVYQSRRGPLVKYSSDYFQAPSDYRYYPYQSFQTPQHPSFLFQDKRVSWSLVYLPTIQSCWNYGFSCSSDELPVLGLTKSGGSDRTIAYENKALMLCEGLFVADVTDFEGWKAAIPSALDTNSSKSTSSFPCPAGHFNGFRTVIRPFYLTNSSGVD
Chain of UniProt Q9BTT4 (Q9BTT4 whole entry, looked up): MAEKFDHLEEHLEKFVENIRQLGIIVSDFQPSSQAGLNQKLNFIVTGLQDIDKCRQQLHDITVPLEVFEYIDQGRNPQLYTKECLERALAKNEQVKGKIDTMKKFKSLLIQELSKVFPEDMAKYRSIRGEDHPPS

log2 fold change, inactive:
MITD1 (UniProt Q8WV92) -0.079, LYRM4 (UniProt Q9HD34) 0.023, LSG1 (UniProt Q9H089) 0.096, MED8 isoform 2 (UniProt Q96G25) -0.026, LARP4B (UniProt Q92615) -0.028, MPDZ (UniProt O75970) 0.177, LGALS3BP (UniProt Q08380) 0.113, MCMBP (UniProt Q9BTE3) -0.013, MIPEP (UniProt Q99797) -0.021, MED17 (UniProt Q9NVC6) -0.006, MLH1 (UniProt P40692) 0.005, LIG4 (UniProt P49917) -0.039, MPZL1 (UniProt O95297) 0.021, MAPK9 (UniProt P45984) -0.004, MAP2K7 isoform 4 (UniProt O14733) -0.051, MFF isoform 2 (UniProt Q9GZY8) 0.029, LYAR (UniProt Q9NX58) 0.001, MECR (UniProt Q9BV79) -0.016, MAPKAPK3 (UniProt Q16644) 0.162, MAP3K4 (UniProt Q9Y6R4) -0.025, MAST4 (UniProt O15021) -0.025, MINDY1 isoform 3 (UniProt Q8N5J2) 0.166, LYSMD3 (UniProt Q7Z3D4) -0.029, LARS2 (UniProt Q15031) -0.083, MCCC1 (UniProt Q96RQ3) -0.003, MIF (UniProt P14174) -0.009, LAMP1 (UniProt P11279) -0.05, MED12 isoform 2 (UniProt Q93074) -0.008, MAP4 (UniProt E7EVA0) 0.079, MED10 (UniProt Q9BTT4) 0.021, KLC2 (UniProt Q9H0B6) -0.061, LRWD1 (UniProt Q9UFC0) -0.011, MBD2 (UniProt Q9UBB5) -0.022, LARS (UniProt Q9P2J5) -0.003, MON2 isoform 5 (UniProt Q7Z3U7) 0, MAD2L1BP isoform 3 (UniProt Q15013) 0.008, MLLT11 (UniProt Q13015) -0.016, LIG3 (UniProt P49916) -0.012, LIMS1 isoform 3 (UniProt P48059) 0.054

compound: c1cn2cc(-c3ccc4cn[nH]c4c3)nc(Nc3ccc(N4CCOCC4)cc3)c2n1 [entospletinib]; test: as above
Procedure, shortened: as §1

log2 fold change, active:
MED10 (UniProt Q9BTT4) -0.349

log2 fold change, inactive:
MITD1 (UniProt Q8WV92) -0.024, LYRM4 (UniProt Q9HD34) 0.007, LSG1 (UniProt Q9H089) 0.139, MED8 isoform 2 (UniProt Q96G25) 0, LARP4B (UniProt Q92615) -0.011, MPDZ (UniProt O75970) -0.111, LGALS3BP (UniProt Q08380) -0.129, MCMBP (UniProt Q9BTE3) -0.007, MIPEP (UniProt Q99797) -0.028, MED17 (UniProt Q9NVC6) 0.083, MLH1 (UniProt P40692) 0.022, LIG4 (UniProt P49917) 0.062, MPZL1 (UniProt O95297) 0.017, MAPK9 (UniProt P45984) 0, MAP2K7 isoform 4 (UniProt O14733) -0.047, MFF isoform 2 (UniProt Q9GZY8) -0.055, LYAR (UniProt Q9NX58) 0.014, MECR (UniProt Q9BV79) 0.011, MAPKAPK3 (UniProt Q16644) -0.049, MAP3K4 (UniProt Q9Y6R4) -0.045, MAST4 (UniProt O15021) 0.018, MINDY1 isoform 3 (UniProt Q8N5J2) -0.052, LYSMD3 (UniProt Q7Z3D4) 0.028, LARS2 (UniProt Q15031) 0.036, MCCC1 (UniProt Q96RQ3) 0.023, MIF (UniProt P14174) 0.064, LAMP1 (UniProt P11279) -0.004, MED12 isoform 2 (UniProt Q93074) -0.012, MAP4 (UniProt E7EVA0) -0.025, KLC2 (UniProt Q9H0B6) 0.034, LRWD1 (UniProt Q9UFC0) 0.006, MBD2 (UniProt Q9UBB5) 0.022, LARS (UniProt Q9P2J5) 0.012, MON2 isoform 5 (UniProt Q7Z3U7) 0.005, MAD2L1BP isoform 3 (UniProt Q15013) 0, MLLT11 (UniProt Q13015) 0.034, LIG3 (UniProt P49916) -0.004, LIMS1 isoform 3 (UniProt P48059) -0.016
